# Results published in the supplement of paper PMC11219838.
# Unmarked numbers belong to inactive results.
# System: Meloidogyne hapla J2
# Assay: proportion of mobile M. hapla J2 relative to DMSO control (fraction of DMSO control); higher = more viable, less nematicidal, active = 0.7 or less
# Settings: 60 µM; 5 days; temperature: 20 °C
# Procedure, shortened: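 About 25 M. hapla J2 were added per 96-well well in distilled water, and compound was pinned to 60 µM final (0.6% v/v DMSO). Sealed plates were shaken at 200 rpm for 5 days at 20 °C, then 2 µL 1 M NaOH was added before microscopic mobility scoring. Mobility was divided by the mean of eight DMSO wells on the same plate, and two biological replicates were averaged.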
row,SMILES,proportion of mobile M. hapla J2
1,Cc1ccc(-c2nnc(SCc3ccc(Br)cc3)o2)cc1,0.923
2,COc1ccc(-c2nc(C3CCCCC3)no2)cc1,0.896
3,CCc1ccc(OCc2nc(-c3ccc(Cl)cc3)no2)cc1,1.03
4,CC(Oc1ccc(Br)cc1)c1nc(-c2ccncc2)no1 (stereo not drawn),0.719
5,CC(C)(C)c1ccc(-c2nc(-c3ccncc3)no2)cc1,1.03
6,Fc1ccc(OCc2nc(-c3ccccc3)no2)cc1,1.02
7,Cc1cccc(OCc2nc(-c3ccc(Br)cc3)no2)c1,1.04
8,COc1ccc(-c2nnc(SCC(=O)Nc3ccc(Br)cc3C)o2)cc1,0.929
9,CCOc1ccccc1-c1nc(-c2ccc(Cl)cc2)no1,0.856
10,COc1ccc(CC(=O)Nc2ccc(-c3noc(-c4ccccc4Br)n3)cc2)cc1,1.08
11,O=C(CSc1nnc(-c2ccc(Br)cc2)o1)Nc1cccc2ccccc12,0.923
12,N#Cc1ccc(CSc2nnc(-c3ccccc3)o2)cc1,0.798
13,O=C(CSc1nnc(-c2ccccc2)o1)Nc1cccc(Cl)c1,1
14,CNC(=O)c1ccccc1-c1nc(-c2ccccc2Cl)no1,1
15,CC(=O)Nc1ccc(-c2nc(-c3ccccc3)no2)cc1,0.961
16,COC(=O)c1ccc(CSc2nnc(-c3cccnc3)o2)cc1,1.03
17,O=C(CSc1nnc(-c2ccncc2)o1)Nc1cc(Cl)cc(Cl)c1,0.948
18,O=C(CSc1nnc(-c2ccco2)o1)c1ccccc1,0.974
19,O=C(CSc1nnc(-c2cccc(Br)c2)o1)N1CCCCC1,0.915

row,SMILES,proportion of mobile M. hapla J2
1,CC(C)Oc1ccc(-c2nc(-c3ccccc3)no2)cc1,0.993
2,Cc1ccc(-c2nnc(SCC(=O)Nc3cc(C)ccc3C)o2)cc1,0.982
3,CCNC(=O)c1ccccc1-c1nc(-c2ccccc2)no1,0.908
4,CC(Sc1nnc(-c2ccco2)o1)C(=O)NC(c1ccccc1)c1ccccc1 (stereo not drawn),1.05
5,Clc1cc(Cl)c(OCc2nc(-c3ccncc3)no2)cc1Cl,0.713
6,CCOc1ccccc1-c1nc(-c2ccc(NC(=O)Cc3ccccc3OC)cc2)no1,1.04
7,Cc1ccc(-c2nnc(SCc3ccccc3Cl)o2)cc1,0.964
8,COc1ccc(C(=O)CSc2nnc(-c3cccc4ccccc34)o2)cc1,0.929
9,Clc1ccc(-c2noc(-c3cccnc3)n2)cc1,1
10,COc1cccc(-c2noc(COc3cc(C)cc(C)c3)n2)c1,1.02
11,COc1cccc(-c2noc(COc3ccc4ccccc4c3)n2)c1,1.04
12,CCOc1ccccc1-c1nnc(SCc2ccc(C(=O)OC)o2)o1,0.904
13,Brc1cccc(-c2noc(-c3ccc4c(c3)OCO4)n2)c1,1.03
14,Cc1ccccc1-c1noc(-c2ccc(F)cc2)n1,0.909
15,COc1ccc(-c2noc(COc3ccc(Br)c(C)c3)n2)cc1,0.972
16,COc1ccccc1-c1nnc(SCC(=O)Nc2ccccc2Cl)o1,0.973
17,O=C(CSc1nnc(-c2cccc3ccccc23)o1)c1ccc(F)cc1,0.912
18,CCOc1nc(-c2ccc(C)cc2)ccc1-c1noc(-c2ccco2)n1,0.944
19,Cn1c(SCc2nnc(-c3ccccc3)o2)nnc1-c1ccco1,0.827
